# In article PMC11024108:
# Assays:
# Histone H2A type 1-J = Histone H2A type 1-J (UniProt Q99878); test: cross-link between two proteins; cross-linking mass spectrometry
# [1] = target: Actin-related protein 2/3 complex subunit 2 (UniProt Q9CVB6); test: as above
# [2] = target: Large ribosomal subunit protein eL27 (UniProt P61353); test: as above
# [3] = target: Large ribosomal subunit protein eL30 (UniProt P62888); test: as above
# [4] = target: Actin-related protein 2/3 complex subunit 5 (UniProt Q9CPW4); test: as above
# [5] = target: Actin-related protein 2/3 complex subunit 5-like protein (UniProt Q9D898); test: as above
# Histone H2B type 1-L = Histone H2B type 1-L (UniProt Q99880); test: as above
# Histone H2B type 1-M = Histone H2B type 1-M (UniProt Q99879); test: as above
# Histone H4 = Histone H4 (UniProt P62805); test: as above
# [6] = target: Large ribosomal subunit protein eL42 (UniProt P83881); test: as above
# [7] = target: AP-2 complex subunit beta (UniProt P63010); test: as above
# AP-2 complex subunit beta, sequence (P63010 whole entry, one chain of several): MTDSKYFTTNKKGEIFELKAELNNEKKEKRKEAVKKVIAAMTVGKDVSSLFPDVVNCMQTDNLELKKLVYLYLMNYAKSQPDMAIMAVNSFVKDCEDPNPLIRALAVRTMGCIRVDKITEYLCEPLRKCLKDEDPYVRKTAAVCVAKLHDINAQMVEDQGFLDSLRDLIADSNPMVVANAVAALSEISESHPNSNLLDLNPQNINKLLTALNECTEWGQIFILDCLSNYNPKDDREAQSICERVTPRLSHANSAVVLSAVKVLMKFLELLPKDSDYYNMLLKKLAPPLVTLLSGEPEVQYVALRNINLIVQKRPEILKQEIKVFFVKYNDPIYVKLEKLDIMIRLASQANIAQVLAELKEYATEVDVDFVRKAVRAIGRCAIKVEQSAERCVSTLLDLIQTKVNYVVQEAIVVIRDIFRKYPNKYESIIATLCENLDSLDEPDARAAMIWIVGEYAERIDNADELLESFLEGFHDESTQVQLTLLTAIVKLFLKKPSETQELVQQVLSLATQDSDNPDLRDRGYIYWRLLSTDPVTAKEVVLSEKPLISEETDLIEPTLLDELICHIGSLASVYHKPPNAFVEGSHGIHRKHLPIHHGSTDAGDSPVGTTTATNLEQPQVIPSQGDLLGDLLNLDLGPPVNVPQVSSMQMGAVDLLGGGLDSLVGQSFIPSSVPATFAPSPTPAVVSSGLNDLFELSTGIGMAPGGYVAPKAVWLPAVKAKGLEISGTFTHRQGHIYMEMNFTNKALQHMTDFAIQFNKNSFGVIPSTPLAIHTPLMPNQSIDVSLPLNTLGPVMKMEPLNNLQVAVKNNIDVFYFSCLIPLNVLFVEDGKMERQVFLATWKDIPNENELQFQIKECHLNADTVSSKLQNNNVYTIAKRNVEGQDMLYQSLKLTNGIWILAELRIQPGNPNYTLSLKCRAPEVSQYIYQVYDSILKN
# [8] = target: AP-1 complex subunit beta-1 (UniProt Q10567); test: cross-link between two proteins; co-fractionation; cross-linking mass spectrometry
# AP-1 complex subunit beta-1, sequence (Q10567 whole entry, one chain of several): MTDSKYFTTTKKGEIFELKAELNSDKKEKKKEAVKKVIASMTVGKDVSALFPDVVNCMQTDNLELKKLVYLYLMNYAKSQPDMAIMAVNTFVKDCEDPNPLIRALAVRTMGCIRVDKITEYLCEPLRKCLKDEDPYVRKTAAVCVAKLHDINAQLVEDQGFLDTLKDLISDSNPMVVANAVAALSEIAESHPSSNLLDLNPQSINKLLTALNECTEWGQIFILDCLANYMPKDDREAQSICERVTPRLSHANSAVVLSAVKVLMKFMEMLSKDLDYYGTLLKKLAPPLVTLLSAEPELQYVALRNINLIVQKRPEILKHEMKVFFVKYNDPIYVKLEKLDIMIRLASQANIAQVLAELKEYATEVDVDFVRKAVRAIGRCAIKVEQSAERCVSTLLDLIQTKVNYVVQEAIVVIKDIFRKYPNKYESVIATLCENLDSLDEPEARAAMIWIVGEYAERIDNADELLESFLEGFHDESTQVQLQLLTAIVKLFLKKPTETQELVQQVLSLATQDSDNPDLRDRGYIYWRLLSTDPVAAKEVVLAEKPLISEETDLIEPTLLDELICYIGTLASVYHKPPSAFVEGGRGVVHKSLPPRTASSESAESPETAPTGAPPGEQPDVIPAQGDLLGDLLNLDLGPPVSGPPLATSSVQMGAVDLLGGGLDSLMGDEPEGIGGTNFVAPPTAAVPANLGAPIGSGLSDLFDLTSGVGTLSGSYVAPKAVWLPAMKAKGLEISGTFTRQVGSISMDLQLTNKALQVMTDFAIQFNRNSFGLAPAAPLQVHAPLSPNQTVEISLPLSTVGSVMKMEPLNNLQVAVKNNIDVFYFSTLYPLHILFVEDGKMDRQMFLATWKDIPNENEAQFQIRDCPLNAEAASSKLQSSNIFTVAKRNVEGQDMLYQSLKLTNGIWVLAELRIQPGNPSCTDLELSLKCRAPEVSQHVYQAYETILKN
# [9] = target: L-lactate dehydrogenase B chain (UniProt P16125); test: cross-link between two proteins; cross-linking mass spectrometry
# [10] = target: Large ribosomal subunit protein eL34 (UniProt Q9D1R9); test: as above
# [11] = target: Large ribosomal subunit protein uL22 (UniProt Q9CPR4); test: as above
# [12] = target: Complex III assembly factor LYRM7 (UniProt Q5U5X0); test: cross-linking mass spectrometry
# [13] = target: Malate dehydrogenase, mitochondrial (UniProt P40926); test: cross-linking mass spectrometry
# [14] = target: Elongation factor 1-alpha 1 (UniProt P68104); test: cross-linking mass spectrometry
# Histone H2B type 1-C/E/G = Histone H2B type 1-C/E/G (UniProt Q6ZWY9); test: cross-linking mass spectrometry
# [15] = target: Large ribosomal subunit protein uL11 (UniProt P30050); test: cross-linking mass spectrometry
# [16] = target: Large ribosomal subunit protein uL11m (UniProt Q9Y3B7); test: cross-linking mass spectrometry
# [17] = target: Large ribosomal subunit protein uL5 (UniProt P62913); test: cross-linking mass spectrometry
# [18] = target: Leucine-rich repeat-containing protein 59 (UniProt Q96AG4); test: cross-linking mass spectrometry
# [19] = target: Poly(A) RNA polymerase, mitochondrial (UniProt Q9NVV4); test: cross-linking mass spectrometry
# [20] = target: Ribosome-binding protein 1 (UniProt Q9P2E9); test: cross-linking mass spectrometry
# [21] = target: Small ribosomal subunit protein uS15 (UniProt P62301); test: cross-linking mass spectrometry
# [22] = target: Small ribosomal subunit protein eS27 (UniProt Q6ZWU9); test: cross-link between two proteins; cross-linking mass spectrometry
# [23] = target: MICOS complex subunit MIC60 (UniProt Q16891); test: as above
# [24] = target: Cytochrome c oxidase assembly factor 7 (UniProt Q96BR5); test: mass-spectrometry hit list; affinity purification or IP with mass spectrometry; cross-linking mass spectrometry
# [25] = target: Mitochondrial fission 1 protein (UniProt Q9CQ92); test: cross-link between two proteins; cross-linking mass spectrometry
# Mitochondrial fission 1 protein, sequence (Q9CQ92 whole entry): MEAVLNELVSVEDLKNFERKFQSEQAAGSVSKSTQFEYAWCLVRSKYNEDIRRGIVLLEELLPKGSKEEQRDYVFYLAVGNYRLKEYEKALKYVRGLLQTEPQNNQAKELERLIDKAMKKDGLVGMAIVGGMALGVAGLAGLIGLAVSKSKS
# [26] = target: Plasma membrane calcium-transporting ATPase 2 (UniProt Q9R0K7); test: as above
# Plasma membrane calcium-transporting ATPase 2, sequence (Q9R0K7 whole entry): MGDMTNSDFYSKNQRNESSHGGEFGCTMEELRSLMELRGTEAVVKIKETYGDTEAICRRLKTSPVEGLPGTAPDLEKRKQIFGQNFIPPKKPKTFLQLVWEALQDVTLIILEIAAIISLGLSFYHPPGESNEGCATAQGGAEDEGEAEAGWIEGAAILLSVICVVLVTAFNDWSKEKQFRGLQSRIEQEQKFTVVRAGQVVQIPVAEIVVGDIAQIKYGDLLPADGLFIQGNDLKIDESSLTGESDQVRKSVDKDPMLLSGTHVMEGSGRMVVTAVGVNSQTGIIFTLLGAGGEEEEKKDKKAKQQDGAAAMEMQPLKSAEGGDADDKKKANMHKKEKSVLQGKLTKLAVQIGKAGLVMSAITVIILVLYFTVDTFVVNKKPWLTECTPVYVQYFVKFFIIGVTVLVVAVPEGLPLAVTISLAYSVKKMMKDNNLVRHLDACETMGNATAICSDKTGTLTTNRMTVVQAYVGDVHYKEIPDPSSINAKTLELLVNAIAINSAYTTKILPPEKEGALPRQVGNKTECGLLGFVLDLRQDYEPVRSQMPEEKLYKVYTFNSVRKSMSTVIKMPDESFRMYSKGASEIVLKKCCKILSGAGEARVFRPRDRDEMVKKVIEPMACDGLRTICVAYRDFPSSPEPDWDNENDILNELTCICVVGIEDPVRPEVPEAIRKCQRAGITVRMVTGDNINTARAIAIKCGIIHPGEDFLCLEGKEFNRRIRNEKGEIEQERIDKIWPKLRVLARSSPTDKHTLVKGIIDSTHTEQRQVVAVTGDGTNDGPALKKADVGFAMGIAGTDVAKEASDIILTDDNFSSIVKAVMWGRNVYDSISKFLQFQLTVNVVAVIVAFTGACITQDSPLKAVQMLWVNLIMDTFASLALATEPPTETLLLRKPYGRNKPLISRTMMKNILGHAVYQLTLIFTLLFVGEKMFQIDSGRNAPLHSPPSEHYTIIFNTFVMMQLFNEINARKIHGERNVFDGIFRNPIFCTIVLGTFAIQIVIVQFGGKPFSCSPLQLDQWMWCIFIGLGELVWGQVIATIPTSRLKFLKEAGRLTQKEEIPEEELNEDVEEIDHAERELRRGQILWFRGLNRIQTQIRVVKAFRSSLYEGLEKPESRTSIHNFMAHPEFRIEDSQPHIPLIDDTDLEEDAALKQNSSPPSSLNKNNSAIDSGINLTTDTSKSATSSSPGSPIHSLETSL
# Protein piccolo = Protein piccolo (UniProt Q9QYX7); test: as above
# [27] = target: Ragulator complex protein LAMTOR4 (UniProt Q0VGL1); test: as above
# [28] = target: Ras-related C3 botulinum toxin substrate 1 (UniProt P63000); test: as above
# [29] = target: Small ribosomal subunit protein RACK1 (UniProt P68040); test: as above
# [30] = target: Small ribosomal subunit protein eS19 (UniProt Q9CZX8); test: as above
# AP-2 complex subunit sigma, P53680, sequence (P53680 whole entry, one chain of several): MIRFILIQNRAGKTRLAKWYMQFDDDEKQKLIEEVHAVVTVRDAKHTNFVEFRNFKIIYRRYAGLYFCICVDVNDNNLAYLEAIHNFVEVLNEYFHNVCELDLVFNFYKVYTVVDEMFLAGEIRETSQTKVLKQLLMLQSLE
# Dynein light chain 2, cytoplasmic, Q9D0M5, sequence (Q9D0M5 whole entry): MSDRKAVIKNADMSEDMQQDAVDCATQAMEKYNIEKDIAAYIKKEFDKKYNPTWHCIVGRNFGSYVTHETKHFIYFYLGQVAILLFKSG
# Ras-related protein Rab-14, Q91V41, sequence (Q91V41 whole entry): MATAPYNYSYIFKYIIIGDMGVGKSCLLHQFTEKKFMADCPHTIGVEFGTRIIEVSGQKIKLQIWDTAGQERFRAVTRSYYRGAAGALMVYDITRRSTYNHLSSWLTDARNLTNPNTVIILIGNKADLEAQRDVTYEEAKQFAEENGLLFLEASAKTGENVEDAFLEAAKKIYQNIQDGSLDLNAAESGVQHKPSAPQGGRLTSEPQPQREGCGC
substance,measurement,setting,value
"Large ribosomal subunit protein uL14, P62829",listed as a hit,Histone H2A type 1-J,yes
"Actin-related protein 3, Q99JY9",listed as a hit,[1],yes
"Large ribosomal subunit protein eL34, P49207",listed as a hit,[2],yes
same,listed as a hit,[3],yes
"Actin-related protein 2/3 complex subunit 4, P59999",listed as a hit,[4],yes
same,listed as a hit,[5],yes
"Histone H2A type 1-J, Q99878",listed as a hit,Histone H2B type 1-L,yes
same,listed as a hit,Histone H2B type 1-M,yes
"Histone H2B type F-S, P57053",listed as a hit,Histone H4,yes
"Large ribosomal subunit protein uL5, P62913",listed as a hit,[6],yes
"AP-2 complex subunit sigma, P53680",listed as a hit,[7],yes
same,listed as a hit,[8],yes
"L-lactate dehydrogenase A chain, P06151",listed as a hit,[9],yes
"Large ribosomal subunit protein eL8, P12970",listed as a hit,[10],yes
"Large ribosomal subunit protein eL31, P62900",listed as a hit,[11],yes
"Acyl carrier protein, mitochondrial, O14561",listed as a hit,[12],yes
same,listed as a hit,[13],yes
"Actin, cytoplasmic 2, P63261",listed as a hit,[14],yes
"Histone H3.3, P84244",listed as a hit,Histone H2B type 1-C/E/G,yes
"Elongation factor 2, P13639",listed as a hit,[15],yes
"Large ribosomal subunit protein mL53, Q96EL3",listed as a hit,[16],yes
"Small ribosomal subunit protein uS19, P62841",listed as a hit,[17],yes
"Large ribosomal subunit protein uL2, P62917",listed as a hit,[18],yes
"Leucine-rich PPR motif-containing protein, mitochondrial, P42704",listed as a hit,[19],yes
"Large ribosomal subunit protein uL1, P62906",listed as a hit,[20],yes
"Small ribosomal subunit protein eS7, P62082",listed as a hit,[21],yes
same,listed as a hit,[22],yes
"Adenylate kinase 2, mitochondrial, P54819",listed as a hit,[23],yes
same,listed as a hit,[24],yes
"Ras-related protein Rab-14, Q91V41",listed as a hit,[25],yes
P62204,listed as a hit,[26],yes
"Dynein light chain 2, cytoplasmic, Q9D0M5",listed as a hit,Protein piccolo,yes
"Ragulator complex protein LAMTOR5, O43504",listed as a hit,[27],yes
"Ras-related C3 botulinum toxin substrate 3, P60763",listed as a hit,[28],yes
"Small ribosomal subunit protein uS3, P62908",listed as a hit,[29],yes
"Small ribosomal subunit protein uS9, P14131",listed as a hit,[30],yes
